HTR5A inv ag = inverse agonist of human HTR5A in OPRM1-OPRD1 counter-screen; 340,000 tested, 0.083% active; HTR5A cell line, luminescence, inverse agonism; inhibition, % at 9.3 µM; in the data active means inhibition mostly above about 23%, no sharp cut-off; inactive means mostly below about 18%;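 further: 0% = cells with DMSO and 100% = no-cell wells with DMSO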
Target sequence (P47898 whole entry, looked up): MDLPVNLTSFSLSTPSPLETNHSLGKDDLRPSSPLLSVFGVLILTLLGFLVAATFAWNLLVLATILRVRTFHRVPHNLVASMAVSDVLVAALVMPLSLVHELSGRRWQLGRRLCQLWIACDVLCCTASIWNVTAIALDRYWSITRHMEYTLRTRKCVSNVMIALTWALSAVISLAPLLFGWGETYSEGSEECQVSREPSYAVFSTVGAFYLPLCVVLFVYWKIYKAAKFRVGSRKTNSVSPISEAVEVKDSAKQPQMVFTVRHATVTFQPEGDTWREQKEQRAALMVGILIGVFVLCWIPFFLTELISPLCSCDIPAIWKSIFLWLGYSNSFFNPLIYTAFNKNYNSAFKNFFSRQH
OPRM1-OPRD1 ag = OPRM1-OPRD1 heterodimerization agonism. cells, luminescence. activation, % at 9.3 µM. 340,000 tested, 0.3% active. AID 504326; in the data active means activation above about 18%;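 further: 0% = vehicle-treated cells and 100% = reference agonist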
HTR5A ag = HTR5A agonism, opioid heterodimer counter-screen | P47898 | HTR5A agonist assay, luminescence, cell-based | activation, % at 9.3 µM | 340,000 tested, 0.61% active | AID 504692; in the data active means activation mostly above about 9.5%, no sharp cut-off; inactive means mostly below about 7.6%;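 further: 0% = cells with vehicle only and 100% = reference agonist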
MOR-DOR inv ag = inverse agonist of human OPRM1-OPRD1 heterodimerization; 340,000 tested, 0.21% active; inhibition, % at 9.3 µM; cell-based MOR-DOR heterodimer luminescence, inverse agonism; AID 504357; in the data active means inhibition above about 22%, passing the limit was not always enough;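 further: 0% = cells with DMSO and 100% = wells without cells with DMSO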
Active calls of the source: *. Compounds with a hit are over-represented: about 1.1% of the library has one in this group of screens.

SMILES | HTR5A inv ag | OPRM1-OPRD1 ag | HTR5A ag | MOR-DOR inv ag
N#Cc1ccccc1OCC(=O)Nc1c(C(=O)C2CC2)oc2ccccc12 | -41.3 | 2.4 | 14.2* | -13.7
O=C1NC2(CCCCC2)C(=O)N1CC(=O)N1CCc2ccccc21 | -40.1 | -0.3 | 11.2* | 1.6
CCCCCn1nc(C)c(/C=N/NC(=O)c2ccoc2C)c1C | -20.6 | -1.6 | 6.4 | 9.2
CCC(Oc1ccccc1)C(=O)Nc1ccccc1OC (centres undefined) | -10.4 | 2.1 | 1.9 | -12.2
COc1c(F)c(F)c(C(=O)Nc2ccc(N3CCN(Cc4ccccc4)CC3)cc2)c(F)c1F | -40.1 | 5.3 | 9.8* | -30.1
CSCCC(NS(=O)(=O)c1ccc(C)cc1)C(=O)N1CCN(C(C)=O)CC1 (centres undefined) | -6.2 | -2.3 | 1.2 | 11.2
O=C(Nc1ccc(Cl)cn1)c1cccc2c(Br)cccc12 | -5.1 | 1.3 | 1.4 | -6.3
CCN(CC)CC(=O)Nc1sc2c(c1C(=O)c1ccccc1OC)CCC2 | -28.6 | 3.5 | 11.2* | -16.3
CC(=O)N(C)c1ccc(NC(=S)Nc2ccccc2)cc1 | 1.7 | -1.3 | -0.7 | 6.5
Cc1cccn2c(=O)c3cc(S(=O)(=O)c4ccccc4)c(=N)n(Cc4ccco4)c3nc12 | -30.0 | 2.2 | 11.6* | -10.5
O=C1Nc2ccccc2C1=Nc1cccc(Cl)c1 | 20.6 | -11.0 | -5.6 | 52.8*
Cc1cc(S(=O)(=O)Nc2ccc(C(=O)N3CCN(c4ccccc4O)CC3)cc2)ccc1F | -14.5 | 0.5 | 14.1* | -2.7
CCOC(=O)c1c(NC(=O)c2ccccc2Cl)sc2c1CCc1ccccc1-2 | 11.8 | 1.6 | 0.6 | -8.1
CC(=O)Nc1ccc(-c2csc(Nc3ccc(Cl)cn3)n2)cc1 | -27.8 | 1.8 | 10.9* | -8.1
COc1ccccc1C(C(=O)NCc1ccc(F)cc1)N(C(=O)c1csnn1)C1CC1 (centres undefined) | -0.2 | 0.1 | 2.2 | -0.3
CC1CCN(C(=O)CN2C(=O)c3cccc4cccc(c34)C2=O)CC1 | 24.2 | -1.7 | -2.0 | 7.7
O=C(c1ccc(Cl)c(S(=O)(=O)NCc2ccco2)c1)N1CCN(c2ccccc2F)CC1 | -85.5 | -1.7 | 12.9* | 10.0
CCC(C)[C@@H](NC(=O)OC(C)(C)C)c1nnc(S(=O)(=O)Cc2cccc(C)c2)o1 (some centres undefined) | 2.8 | -0.9 | 14.1* | 4.0
COC(=O)CN(c1cc(OC)ccc1OC)S(=O)(=O)c1ccc(OC)c(OC)c1 | -17.3 | -1.8 | 9.2* | 10.7
COc1ccc(/C=N/NC(=O)C(C)Sc2ccccn2)cc1[N+](=O)[O-] (centres undefined) | 22.2 | -3.1 | 10.9* | 16.0
CCCNc1[nH]c(=O)n(C)c(=O)c1N=O | 5.8 | -0.4 | 9.6* | 2.0
CCOc1ccc(OCCN2C(=O)c3ccccc3C2=O)cc1 | -9.9 | -0.3 | -2.8 | 2.0
COc1cc(C(N)=O)ccc1OCc1ccccc1 | -10.7 | -0.8 | 4.3 | 4.0
CCCCCN(C(=O)CCC(=O)OCC(=O)c1cccc(OC)c1)c1c(N)n(CCCC)c(=O)[nH]c1=O | -13.1 | -1.1 | -3.7 | 7.7
COc1ccccc1-c1cn[nH]c1-c1ccc(OCc2ccccc2)cc1O | -38.0 | 11.0 | 12.1* | -58.1
SMILES | HTR5A inv ag | OPRM1-OPRD1 ag | HTR5A ag | MOR-DOR inv ag
C=CCn1c(O)c(N=NC(=O)CNC(=O)Cc2ccccc2)c2ccccc21 | 13.4 | -3.0 | 10.9* | 15.7
CCCCCCCCCCOC(=O)Cn1c(COc2cccc(C)c2)[n+](C)c2ccccc21 | -46.6 | 7.5 | 12.6* | -35.8
COc1ccc(/C=N/NC(=O)c2sccc2C)c2ccccc12 | -15.5 | 11.4 | 13.4* | -57.1
COc1ccccc1C(=O)OCC(=O)c1cccc([N+](=O)[O-])c1 | 7.9 | -3.6 | -2.2 | 18.9
O=C(NC(=S)Nc1c(Cl)ccc2nsnc12)c1ccccc1F | -7.2 | -1.4 | 10.1* | 6.9
COC(=O)C1=C(C)N(Cc2ccccc2)C(=NCc2cccc(Cl)c2)N[C@H]1c1cccc(F)c1 | -7.6 | 28.1* | 3.0 | -153.6
CNC(=S)N(Cc1cc2cc(OC)c(OC)cc2[nH]c1=O)C1CCCC1 | 21.4 | -1.0 | 13.1* | 5.4
C[C@H](CO)N1C[C@H](C)[C@@H](CN(C)C(=O)Nc2ccc(C(F)(F)F)cc2)Oc2c(NC(=O)CCC(F)(F)F)cccc2C1=O | -34.4 | 1.4 | -2.4 | -8.2
Cc1ccc2oc(C(=O)Nc3nonc3C)c(C)c2c1 | -0.8 | 4.1 | 10.7* | -21.2
O=C(Nc1ccc(N2CCN(Cc3ccccc3F)CC2)cc1)c1ccccc1[N+](=O)[O-] | -12.5 | 0.6 | 2.4 | -3.4
O=C(Nc1cccc(F)c1)c1ccc(Cn2cc([N+](=O)[O-])cn2)o1 | -18.5 | -2.7 | 6.7 | 12.4
CCOC(=O)c1[nH]c(C)c(C(=O)Nc2ccc(C)c(C)c2)c1C | -36.8 | -2.6 | 13.3* | 13.2
